B1: GGGCCAA (DNA:RNA)
RNA: GGGAGACCGGAAUUCAGAUUGUCCGGGCCAAUUAAAUCCCGUCGUAGCCACCA
DNA 1: CAATCTGAATTCCGGTCTCCC
DNA 2: TGGTGGCTACGACGGGATT
B2: UUCGUCU (DNA:RNA)
RNA: GGGAGACCGGAAUUCAGAUUGUCCUUCGUCUUUAAAUCCCGUCGUAGCCACCA
DNA 1: CAATCTGAATTCCGGTCTCCC
DNA 2: TGGTGGCTACGACGGGATT
B3: GGACUAG (DNA:RNA)
RNA: B1 RNA with G27A, C29U, A31G
DNA 1: CAATCTGAATTCCGGTCTCCC
DNA 2: TGGTGGCTACGACGGGATT
B4: ACCCGUU (DNA:RNA)
RNA: B2 RNA with U25A, U26C, G28C, U29G, C30U
DNA 1: CAATCTGAATTCCGGTCTCCC
DNA 2: TGGTGGCTACGACGGGATT
B5: AUGGCUC (DNA:RNA)
RNA: B1 RNA with G25A, G26U, C28G, A30U, A31C
DNA 1: CAATCTGAATTCCGGTCTCCC
DNA 2: TGGTGGCTACGACGGGATT
B6: UAUUUAA (DNA:RNA)
RNA: B1 RNA with G25U, G26A, G27U, C28U, C29U
DNA 1: CAATCTGAATTCCGGTCTCCC
DNA 2: TGGTGGCTACGACGGGATT
B7: AGCAGCG (DNA:RNA)
RNA: B2 RNA with U25A, U26G, G28A, U29G, U31G
DNA 1: CAATCTGAATTCCGGTCTCCC
DNA 2: TGGTGGCTACGACGGGATT
B8: CGAUGGC (DNA:RNA)
RNA: B1 RNA with G25C, G27A, C28U, C29G, A30G, A31C
DNA 1: CAATCTGAATTCCGGTCTCCC
DNA 2: TGGTGGCTACGACGGGATT
B9: GAAUGGC (DNA:RNA)
RNA: B1 RNA with G26A, G27A, C28U, C29G, A30G, A31C
DNA 1: CAATCTGAATTCCGGTCTCCC
DNA 2: TGGTGGCTACGACGGGATT
B10: GAUGGUU (DNA:RNA)
RNA: B2 RNA with U25G, U26A, C27U, U29G, C30U
DNA 1: CAATCTGAATTCCGGTCTCCC
DNA 2: TGGTGGCTACGACGGGATT
B11: GAAUGGU (DNA:RNA)
RNA: B1 RNA with G26A, G27A, C28U, C29G, A30G, A31U
DNA 1: CAATCTGAATTCCGGTCTCCC
DNA 2: TGGTGGCTACGACGGGATT
B12: GGAUGGU (DNA:RNA)
RNA: B1 RNA with G27A, C28U, C29G, A30G, A31U
DNA 1: CAATCTGAATTCCGGTCTCCC
DNA 2: TGGTGGCTACGACGGGATT
B13: GAUUGGC (DNA:RNA)
RNA: B1 RNA with G26A, G27U, C28U, C29G, A30G, A31C
DNA 1: CAATCTGAATTCCGGTCTCCC
DNA 2: TGGTGGCTACGACGGGATT
B14: GAGAAAU (DNA:RNA)
RNA: B1 RNA with G26A, C28A, C29A, A31U
DNA 1: CAATCTGAATTCCGGTCTCCC
DNA 2: TGGTGGCTACGACGGGATT
B15: GAACCCG (DNA:RNA)
RNA: B1 RNA with G26A, G27A, A30C, A31G
DNA 1: CAATCTGAATTCCGGTCTCCC
DNA 2: TGGTGGCTACGACGGGATT
B16: CCUUUUU (DNA:RNA)
RNA: B2 RNA with U25C, U26C, C27U, G28U, C30U
DNA 1: CAATCTGAATTCCGGTCTCCC
DNA 2: TGGTGGCTACGACGGGATT
B17: CGCACUG (DNA:RNA)
RNA: B1 RNA with G25C, G27C, C28A, A30U, A31G
DNA 1: CAATCTGAATTCCGGTCTCCC
DNA 2: TGGTGGCTACGACGGGATT
B18: GUAUUUU (DNA:RNA)
RNA: B2 RNA with U25G, C27A, G28U, C30U
DNA 1: CAATCTGAATTCCGGTCTCCC
DNA 2: TGGTGGCTACGACGGGATT
B19: AGGAGGA (DNA:RNA)
RNA: B1 RNA with G25A, C28A, C29G, A30G
DNA 1: CAATCTGAATTCCGGTCTCCC
DNA 2: TGGTGGCTACGACGGGATT
B20: AGGAUUG (DNA:RNA)
RNA: B1 RNA with G25A, C28A, C29U, A30U, A31G
DNA 1: CAATCTGAATTCCGGTCTCCC
DNA 2: TGGTGGCTACGACGGGATT
B21: ACCAGGA (DNA:RNA)
RNA: B1 RNA with G25A, G26C, G27C, C28A, C29G, A30G
DNA 1: CAATCTGAATTCCGGTCTCCC
DNA 2: TGGTGGCTACGACGGGATT
B22: AGGAUGU (DNA:RNA)
RNA: B1 RNA with G25A, C28A, C29U, A30G, A31U
DNA 1: CAATCTGAATTCCGGTCTCCC
DNA 2: TGGTGGCTACGACGGGATT
B23: AGGAAUC (DNA:RNA)
RNA: B1 RNA with G25A, C28A, C29A, A30U, A31C
DNA 1: CAATCTGAATTCCGGTCTCCC
DNA 2: TGGTGGCTACGACGGGATT
B24: AGGAAUG (DNA:RNA)
RNA: B1 RNA with G25A, C28A, C29A, A30U, A31G
DNA 1: CAATCTGAATTCCGGTCTCCC
DNA 2: TGGTGGCTACGACGGGATT
B25: AGGAGAC (DNA:RNA)
RNA: B1 RNA with G25A, C28A, C29G, A31C
DNA 1: CAATCTGAATTCCGGTCTCCC
DNA 2: TGGTGGCTACGACGGGATT
B26: AGGGAUG (DNA:RNA)
RNA: B1 RNA with G25A, C28G, C29A, A30U, A31G
DNA 1: CAATCTGAATTCCGGTCTCCC
DNA 2: TGGTGGCTACGACGGGATT
B27: AGGGGGA (DNA:RNA)
RNA: B1 RNA with G25A, C28G, C29G, A30G
DNA 1: CAATCTGAATTCCGGTCTCCC
DNA 2: TGGTGGCTACGACGGGATT

Where a chain is given by its changes, count along the chain named. The full ranking holds about 16,000 sequences; the median of “ka relative to ugcaugu” is about 0.096, and the highest 2% start at about 0.35. For the sample, the highest values were picked, then their nearest neighbours and some sequences at random.

The assay addresses T1, RBFOX1 RRM RbFoxmut (Fox-RRM*) (Homo sapiens, UniProt Q9NWB1 109-208, R118D;E147R;N151S;E152T).
T1 sequence: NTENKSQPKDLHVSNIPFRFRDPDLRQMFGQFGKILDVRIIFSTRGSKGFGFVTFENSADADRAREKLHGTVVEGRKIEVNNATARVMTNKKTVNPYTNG
Briefly: EMSA; HiTS-Eq, 1 nM pool, 10 min; buffer printed only for the single-RNA assays: 10 mM Tris pH 7.5, 150 mM NaCl, 3.4 mM EDTA, 0.001% NP-40, 30 C. The following applies: tags: His6 N-terminal (pET28a); label: 5' 32P. Put shortly: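 Purified wild-type or mutant RbFox RRM at increasing concentrations was equilibrated with 1 nM of 5′-radiolabelled RNA carrying 7 randomized nucleotides for 10 min in 50 µL. Unbound RNA was separated by 8% native PAGE and sequenced. Relative association constants came from read-count changes of each RNA species compared with the control reaction, normalised to the cognate motif.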
In general terms: In EMSA bound probe runs differently from free probe, usually more slowly.
As to B1, the binding signal was 0.0698 KA relative to UGCAUGU.
The value for B2 was 0.0697 KA relative to UGCAUGU; that for B3 was 0.0756 KA relative to UGCAUGU; that for B4 was 0.0752 KA relative to UGCAUGU.
To B5 belongs 0.111 KA relative to UGCAUGU; to B6, 0.0892 KA relative to UGCAUGU.
The value for B7 was 0.113 KA relative to UGCAUGU; that for B8 was 0.101 KA relative to UGCAUGU.
For the molecule B9, the binding signal was 0.592 KA relative to UGCAUGU.
To B10 belongs 0.0937 KA relative to UGCAUGU.
The value for B11 was 0.748 KA relative to UGCAUGU; that for B12 was 0.201 KA relative to UGCAUGU; that for B13 was 0.145 KA relative to UGCAUGU.
B14: the binding signal is 0.0893 KA relative to UGCAUGU.
Consider B15, for which the binding signal was 0.0645 KA relative to UGCAUGU.
The value for B16 was 0.0758 KA relative to UGCAUGU.
Regarding B17, the binding signal is 0.125 KA relative to UGCAUGU.
To B18 belongs 0.118 KA relative to UGCAUGU; to B19, 0.084 KA relative to UGCAUGU; to B20, 0.583 KA relative to UGCAUGU.
The value for B21 was 0.0755 KA relative to UGCAUGU.
The value for B22 was 0.339 KA relative to UGCAUGU; that for B23 was 0.261 KA relative to UGCAUGU.
Consider B24, for which the binding signal is 1.4 KA relative to UGCAUGU.
The value for B25 was 0.0904 KA relative to UGCAUGU; that for B26 was 0.476 KA relative to UGCAUGU; that for B27 was 0.149 KA relative to UGCAUGU.
